This is one part of a sample in which hits are shown more often than they occur.
KDM5B inh – Primary screen for KDM5B Histone Demethylases FDH-coupled qHTS. Lysine-specific demethylase 5B (Homo sapiens), Q9UGL1. KDM5B demethylase, FDH-coupled NADH fluorescence (FDH is formaldehyde dehydrogenase). Potency, µM (doses to about 57.7 µM), most hits filed as inhibitors. 220,000 tested, 2.6% active. AID 1347165, 2019; active = well fitted inhibition curve with a large enough effect; note: nearly all actives have a fitted effect of over 70% in size
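Compound dilutions met 200 nM (final) KDM5BΔAP for 10 min at room temperature before substrate addition. The substrate mix held 12.5 µM H3K4me3 with cofactors 25 µM α-ketoglutarate and 50 µM Fe²⁺. NADH signal gain over 30 min defined activity.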
Of the large screens only hits and unclear results are named; the others gave an inactive call; ! = not active in a repeat.

O=C(COC(=O)COc1ccccc1F)Nc1ncc(C(F)(F)F)cc1Cl	none
CN1CCOc2c(C(=O)NCCc3cnc[nH]3)cc(-c3ccccc3F)cc21	KDM5B inh 32µM
COC(=O)C(Cc1ccc(O)cc1)NC(=O)c1nn(C)c(=O)c2ccccc12 (stereo not given)	none
O=C(O)c1ccc(CN2Cc3[nH]cnc3C[C@H]2c2nc(-c3ccc(F)c(Cl)c3)no2)cc1	KDM5B inh 25.1µM
CNC(=O)c1ccc(N2CC3CC(C2)[C@H]2CCCC(=O)N2C3)nc1 (stereo not given in full)	none
O=C(C1CC1)N1CCC2(CC1)CCN(CCc1ccccc1)c1ccccc1O2	none
C=CCC1(Nc2c(CC)cccc2CC)CCCCC1	none
O=C(Cc1ccc(N2CCCC2=O)cc1)N[C@@H](Cc1ccccc1)c1nc2ccccc2[nH]1	none
CCn1nccc1C(=O)N1CCC2(CC1)N(Cc1cccc(F)c1)C(=O)CS2=O (stereo not given)	none
c1cnc2[nH]cc(-c3nc4ccncc4[nH]3)c2c1	KDM5B inh 35µM!
O=C(NCCc1ccccn1)c1cccnc1OC1CCNCC1	KDM5B inh 28µM
COc1ccc2[nH]cc(C(C(=O)O)N3CCN(C4=Nc5ccccc5Oc5ccccc54)CC3)c2c1 (stereo not given)	none
CC(=O)Nc1cccc(C(=O)OCC(=O)N2CCOCC2)c1	none
N#Cc1ccc(COC(=O)c2ccc(N3CCOCC3)nc2)c(F)c1	none
CC(NC(=O)c1cc2n(n1)CC(c1ccc(Cl)cc1)OC2)c1ccc(F)cc1 (stereo not given)	none
N#Cc1ccc(Oc2cccc3cccnc23)cc1C#N	none
COc1cc(-c2nc(Cn3nnc(C(=O)Nc4ccc(F)cc4)c3N)c(C)o2)cc(OC)c1OC	none
O=C(Nc1ccc(Cl)nc1)c1cccn2nccc12	KDM5B inh 35µM
Oc1ccccc1CN1C[C@H](O)C[C@H]1c1nc(-c2ccc(F)cc2)no1	none
COCCN1CC(C(=O)N2CCC(O)(c3ccc(F)cc3)CC2)CCC1=O (stereo not given)	none
COc1cccc(-c2nc(N3CCOCC3)cc3c2CN(CC2CC2)C3=O)c1OC	KDM5B inh 35.5µM

Source: PubChem (National Center for Advancing Translational Sciences (NCATS))
